Test [1] can be described thus: compound effects on lung adenocarcinoma cell viability – A549, calcein-AM fluorescence, 48 h, basal, profiling panel (AID 1162). The settings on record: higher = more signal.
A short description of test [2]: compound effects on differentiated 3T3-L1 adipocyte viability – cell-based, 3T3-L1 adipocytes, calcein-AM fluorescence, 48 h, basal, profiling panel (AID 1163). The settings on record: 3T3-L1 adipocytes viability, higher = more signal.
A short description of test [3]: compound effects on hepatocellular carcinoma cell viability – HepG2, calcein-AM fluorescence, 48 h, basal, profiling panel (AID 1164). The following applies: higher = more signal.
The nature of test [4]: compound effects on multiple myeloma cell viability – MM1S, calcein-AM fluorescence, 48 h, basal, profiling panel (AID 1165).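 Also: viability of MM1S multiple myeloma cells under basal unstimulated conditions.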 The following applies: higher = more signal.
Test [5] in a line: calcein-AM signal in unstimulated myeloma cells – cell-based, calcein-AM fluorescence, 48 h, PK04 Diversity Set, profiling panel (AID 1166).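 Also: cells grown under basal conditions without added stimulus.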 The following applies: RPMI8226 myeloma viability, higher = more signal.
Test [6] can be described thus: JC-1 mitochondrial signal, unstimulated HepG2 cells – cell-based, JC-1 fluorescence, 24 h, 100 nL compound, profiling panel (AID 1167). The settings on record: HepG2 mitochondrial potential, higher = more signal.
Test [7] can be described thus: JC-1 mitochondrial signal, unstimulated adipocytes – cell-based, JC-1 fluorescence, 3T3-L1 adipocytes, 24 h, 100 nL compound, profiling panel (AID 1168). The following applies: JC-1 mitochondrial fluorescence, higher = more signal, called active from +8 up or from −8 down.
Test [8] in a line: JC-1 mitochondrial signal, unstimulated myeloma cells – cell-based, JC-1 fluorescence, RPMI8226, 24 h, 100 nL compound, profiling panel (AID 1169). The settings on record: JC-1 mitochondrial potential fluorescence, higher = more signal.
A short description of test [9]: JC-1 mitochondrial signal, unstimulated MM1S myeloma – cell-based, JC-1 fluorescence, 24 h, 100 nL compound, profiling panel (AID 1170). The settings on record: MM1S mitochondrial potential, higher = more signal.
Test [10] in a line: resazurin metabolic signal in A549 cells – cell-based, resazurin fluorescence, 24 h, PK04 Diversity Set, profiling panel (AID 1171). The settings on record: A549 viability, higher = more signal, called active from +8 up or from −8 down.

Active and inactive are the calls of the source.
Also: test concentration not given here.

As for `COC(=O)[C@@]1(Cc2ccc(F)cc2)[C@H]2c3cc(C(=O)N4CCCC4)n(Cc4ccccc4)c3C[C@H]2CN1C(=O)c1ccccc1`, the z-score was -0.858 in test [1]; -0.273 in [2]; -0.579 in test [3]; -2.1 in [4]; -4.11 in test [5]; 0.49 in [6]. Also, the z-score in test [7] was -0.76 (inactive); in test [8], -0.104; in test [9] it was -0.759; in test [10] it was 0.0314 (inactive).

For `C#CCOC(=O)N[C@H](C=CCCCC)c1ccccc1`, the z-score in test [1] is -1.18; in test [2] it was -0.115; in test [3], -0.517; in test [4], -0.334; in test [5], -0.508; in test [6] it was 1.47. Besides, the z-score is -0.62 (inactive) in [7], 0.15 in test [8], 0.0811 in [9] and -0.28 (inactive) in test [10].

`COC(=O)C(CC#Cc1ccc2c(c1)[C@]1(C(=O)N2)[C@H](c2ccc(O)cc2)N2[C@H](c3ccccc3)[C@H](c3ccccc3)OC(=O)[C@H]2[C@@H]1C(N)=O)C(=O)OC`: the z-score is 1.43 in test [1]; -0.0866 in test [2]; 0.188 in test [3]; 0.244 in [4]; 0.728 in test [5]; 1.44 in test [6]. Further, the z-score was 0.673 (inactive) in [7], -0.846 in test [8], -0.0448 in test [9] and 1.42 (inactive) in test [10].

Regarding `CC(C)(C)OC(=O)CC[C@]1(C(=O)O)COC(c2ccc(OCCCO)cc2)=N1`, the z-score in test [1] was -0.0651; in test [2], -2.83; in test [3] it was 0.218; in test [4] it was -0.97; in test [5], 0.151; in test [6], -0.924. Besides, the z-score in test [7] is -0.564 (inactive); in test [8] it was -0.812; in test [9], 0.148; in test [10] it was -0.135 (inactive).

Turning to `O=C1O[C@H](c2ccccc2)[C@H](c2ccccc2)N2[C@H]1[C@@H](C(=O)N1CCCCCCC1)[C@]1(C(=O)Nc3ccccc31)[C@H]2c1ccc(O)cc1`, the z-score in test [1] is 0.416; in test [2] it was 0.759; in test [3] it was 0.757; in test [4] it was -1.81; in [5] it was -2.71; in test [6], -1.65. For the same compound, the z-score in test [7] was 0.123 (inactive); in [8] it was -0.536; in [9] it was 0.385; in test [10], -1.52 (inactive).

As for `O=C1C2C=CC(C(O)c3cccc4ccccc34)N(Nc3ccccc3)C2C(=O)N1c1ccccc1` (stereo not given), the z-score in [1] was 0.112; in test [2] it was -1.54; in test [3] it was 0.22; in [4], -0.624; in test [5] it was -1.52; in test [6], -1.09. The z-score in test [7] was -0.209 (inactive); in [8] it was -0.408; in test [9] it was -0.318; in [10], -0.854 (inactive).

In the case of `CN(C)CCCNC(=O)[C@@]1(Cc2ccccc2I)c2ccccc2C(=O)N(Cc2ccccc2Cl)[C@H]1c1ccc(CO)cc1`, the z-score in [1] was -4.22; in test [2], 0.711; in test [3] it was -5.11; in test [4] it was -3.8; in test [5], -4.38; in test [6], -1.9. The z-score in test [7] was -0.373 (inactive); in test [8], -0.935; in test [9], -2.3; in test [10] it was -6.99 (inactive).

For `CCCCC(=C=CC[C@H](O)c1ccccc1OCCO)C[C@H](O)c1ccccn1`, the z-score in test [1] was 0.747; in [2], -0.547; in [3] it was 1.04; in [4], 0.7; in test [5], -0.327; in test [6], 0.21. Moreover, the z-score was 0.589 (inactive) in [7], -0.45 in test [8], -1.14 in test [9] and 0.412 (inactive) in [10].

For `COc1ccccc1CN1C(=O)c2ccccc2[C@@]2(Cc3ccccc3N(C3CC3)C2=O)[C@@H]1c1ccc(CO)cc1`, the z-score in [1] was 0.0264; in [2] it was 0.358; in [3] it was 0.43; in test [4], -1.6; in test [5] it was -0.96; in [6], -0.774. In addition, the z-score in test [7] was -0.607 (inactive); in test [8], 0.213; in test [9], 0.361; in [10] it was 0.375 (inactive).

As for `COC(=O)C(CC#Cc1ccc2c(c1)[C@]1(C(=O)N2)[C@H](c2ccc(O)cc2)N2[C@H](c3ccccc3)[C@H](c3ccccc3)OC(=O)[C@H]2[C@@H]1C(=O)O)C(=O)OC`, the z-score is 0.391 in [1]; -0.987 in [2]; 0.0171 in [3]; 0.226 in test [4]; -0.892 in test [5]; -0.141 in test [6]. The z-score is -0.687 (inactive) in test [7], 0.491 in test [8], 0.412 in test [9] and -0.279 (inactive) in test [10].

As for `CC(C)C(CO)N1C(=O)[C@@H]2[C@H]3C(=O)OCC=C[C@H]3OC23C=CCN(CCN2CCOCC2)C(=O)[C@@H]13` (stereo not given in full), the z-score in test [1] was -0.334; in test [2], -0.347; in test [3] it was -0.434; in test [4], -0.201; in test [5], 0.372; in test [6], -0.982. For the same compound, the z-score in [7] was -0.648 (inactive); in test [8] it was 0.237; in test [9], 0.105; in [10], -0.324 (inactive).

With `COc1cc2c(cc1OC)CN(C(=O)[C@@H]1[C@H]3C(=O)O[C@H](c4ccccc4)[C@H](c4ccccc4)N3[C@H](c3ccc(OCCO)cc3)[C@@]13C(=O)Nc1ccc(C#CCCO)cc13)CC2`, the z-score was -0.433 in test [1]; 1.06 in test [2]; -0.857 in [3]; -0.369 in [4]; -0.987 in test [5]; -1.56 in test [6]. For the same compound, the z-score was 1 (inactive) in [7], -0.862 in test [8], -1.04 in test [9] and 0.519 (inactive) in test [10].

Regarding `C=C(/C(=C/C[C@@H](OC(=O)c1ccncc1)c1ccccc1OCCO)c1cnc2ccccc2c1)C(C)C`, the z-score in [1] was -0.36; in test [2], -0.368; in test [3], -3.15; in [4] it was -3.1; in test [5], -2.45; in test [6], 0.76. Further, the z-score in test [7] is -0.19 (inactive); in test [8], 0.14; in test [9] it was 1.08; in test [10], -1.15 (inactive).

For `COCCOC(=O)N1C(=O)[C@@]2(c3cc(C#Cc4ccc(OC)cc4)ccc31)[C@H](c1ccc(OCCO)cc1)N1[C@H](c3ccccc3)[C@H](c3ccccc3)OC(=O)[C@H]1[C@@H]2C(N)=O`, the z-score is -0.383 in test [1]; 0.806 in test [2]; -0.792 in test [3]; -1.14 in test [4]; -2.7 in test [5]; -0.617 in test [6]. Besides, the z-score was 1.98 (inactive) in test [7], -0.65 in test [8], -1.11 in test [9] and -0.588 (inactive) in test [10].

With `CCCCC(=C=CC[C@H](O)c1cccc(OCCO)c1)C[C@H](O)COCc1ccccc1`, the z-score in [1] was 0.803; in test [2], 0.403; in [3] it was 0.0132; in test [4] it was -1.06; in [5] it was -0.63; in test [6] it was 0.214. Also, the z-score is 0.254 (inactive) in test [7], 0.746 in [8], -0.378 in test [9] and 1.4 (inactive) in test [10].

Source of the values: PubChem BioAssay.
